Source: ChEMBL document CHEMBL3988442, “University of Dundee, Small-Polar-MMV Screening Library” (2021)
Out of some 48,000 compounds screened, about 13,000 (27%) showed an effect of 50% or more. The list shows a part of the results.

tested on: Wolbachia pipientis; test: Anti-Wolbachia Cell-Based Screen; type: functional; design: scale not given: in the data most compounds retested in dose-response had high values; settings: 5 µM

In order of falling “Percent Effect” value:
1. CC(=O)N1Cc2ccccc2CC2(CCCCN2C)C1 (centres undefined)  130.2%
2. CC(C)(C)n1nc(C(=O)NC2CCN(CC(N)=O)CC2)cc1C1CC1  128.2%
3. CC(C)c1cc(C(=O)NC2CCN(CC(N)=O)CC2)nn1C(C)(C)C  128%
4. CN(C)c1cc(CNC(=O)Nc2nccs2)ccn1  125%
5. CN1CCCCC12Cc1ccccc1CN(C(=O)C1CCCC1)C2 (centres undefined)  124.9%
6. CC(C)(C)n1nc(C2CC2)cc1C(=O)NC1CCN(CC(N)=O)CC1  124.1%
7. CN1CCCCC12Cc1ccccc1CN(C(=O)c1ccccc1)C2 (centres undefined)  117.9%
8. OC(CN1CCC(c2ccn[nH]2)CC1)c1cccc(C(F)(F)F)c1 (centres undefined)  117.8%
9. CNC(=O)C1CCC(NC(=O)c2cc(C3CC3)n(C(C)(C)C)n2)CC1 (centres undefined)  117.3%
10. OC(CN1CCC(c2ccn[nH]2)CC1)c1cc(F)ccc1F (centres undefined)  116%
11. OC(CN1CCC(c2ccn[nH]2)CC1)c1ccc(F)cc1 (centres undefined)  112.6%
12. OC(CN1CCC(c2ccn[nH]2)CC1)c1ccc(F)cc1F (centres undefined)  102.6%
13. OC(CN1CCC(c2ccn[nH]2)CC1)c1ccccc1F (centres undefined)  96.43%
14. CN(C)c1cc(CNC(=O)Nc2nncs2)ccn1  51.52%
15. Cc1noc(C)c1CNC(=O)N1CCC(OCC2CC2)CC1  12.01%
16. O=c1cc(-c2ccncc2)nc(-c2ccc(CN3CC[C@H](O)C3)cc2)[nH]1  9.166%
17. CC(C)(C)n1nc(C(=O)NCC2(C(N)=O)CCOCC2)cc1C1CC1  8.942%
18. CN(CC1CCN(CCO)CC1)CC(O)c1ccc(F)cc1F (centres undefined)  7.101%
19. O=C1CCCN1CCN1CCC(c2ccn[nH]2)CC1  6.838%
20. CCN(C(=O)CN(Cc1cccc(O)c1)C1CCC(O)CC1)C1CC1 (centres undefined)  5.971%
21. NC(=O)C1CCN(CCCc2ccc(C(F)(F)F)cc2)CC1  5.084%
22. CC(C)c1nnc2n1CCN(C(=O)CN1CCc3sccc3C1)C2  4.372%
23. CC(C)(C)n1nc(C2CC2)cc1C(=O)NCC1(C(N)=O)CCOCC1  3.596%
24. OCC1CN(Cc2nc(C(F)(F)F)cs2)c2ccccc2O1 (centres undefined)  3.254%
25. CN(Cc1ccccc1)C1(C(=O)NC(CO)CO)Cc2ccccc2C1  2.959%
26. CCNc1ccnc(NC2CCN(CC(N)=O)CC2)n1  2.921%
27. CN(C)c1cc(CNC(=O)Nc2ccc(F)cc2)ccn1  2.745%
28. Cc1n[nH]cc1CNC(C(=O)N1CCCCC1)c1ccccc1 (centres undefined)  2.279%
29. OC(COc1ccccc1)CN1CCC(c2ccn[nH]2)CC1 (centres undefined)  2.003%
30. Cn1nc(C(=O)NC2CC(C)(C)NC(C)(C)C2)cc1NC(=O)C1CC1  -0.3555%
31. Cn1nccc1C1CCN(CC(O)c2cccc(F)c2)CC1 (centres undefined)  -0.7122%
32. O=C(CCCc1cn[nH]c1)N1C[C@@H](CN2CCCC2)C[C@H](CO)C1  -0.9744%
33. OC(COCc1ccc(Cl)cc1)CN1CCC(c2ccn[nH]2)CC1 (centres undefined)  -1.567%
34. CS(=O)(=O)N1CCCCC12CCN(C(=O)c1ccccc1)C2 (centres undefined)  -1.645%
35. O=C(Nc1cnc2n1CCCC2)c1cccc(-n2cnnc2)c1  -1.722%
36. Cc1cccc(CNCC2COC3(CCCC3)O2)c1C (centres undefined)  -2.633%
37. CS(=O)(=O)c1ccc(C(O)CN2CCC(c3ccn[nH]3)CC2)cc1 (centres undefined)  -3.645%
38. CC(C)c1nn(C)c(N2CCOCC2)c1CNCCS(C)(=O)=O  -4.469%
39. Cc1cc(C(=O)N[C@H]2CN(CCO)C[C@@H]2C2CC2)sc1C  -4.663%
40. CN1CCN(C(=O)C2(S(C)(=O)=O)CCCC2)Cc2ccccc21  -5.505%
41. CN(C)c1cc(CNC(=O)Nc2ccc(S(C)(=O)=O)nc2)ccn1  -6.104%
42. Cc1ccc(F)c(OC2CCCN(c3cnn(C)c3)C2=O)c1 (centres undefined)  -6.274%
43. N#CC1(NC(=O)c2ccn(-c3ccccc3Cl)n2)CCSC1 (centres undefined)  -6.951%
44. OC(COCc1cccs1)CN1CCC(c2ccn[nH]2)CC1 (centres undefined)  -8.119%
45. OC(CN1CCC(c2ccn[nH]2)CC1)c1cccc(F)c1 (centres undefined)  -8.538%
46. Cn1nc(C(=O)NC2CC2)cc1NC(=O)C1CC1  -11.77%
47. CC(C)c1cc(C(=O)NCC2(C(N)=O)CCOCC2)nn1C(C)(C)C  -12.39%
48. CN1CCN(C(=O)C2(NC(N)=O)CCCCC2)Cc2ccccc21  -12.44%
49. OC(CN1CCN(c2ncccn2)CC1)c1cccc(F)c1 (centres undefined)  -12.81%
50. COc1cc(C)cc(C(C(=O)O)N2CCN(C3CCCC3)CC2)c1OC (centres undefined)  -14.27%
51. O=C(NC1CCc2ccccc2C1)N1CCN(C(=O)C2CCC2)CC1 (centres undefined)  -14.39%
52. CN1[C@H](CO)C[C@H](CNCc2ccc(Cl)c(F)c2)[C@@H]1c1ccccc1F  -19.47%
53. N#Cc1ccnc(N2CCN(CC(O)c3ccc(F)cc3F)CC2)c1 (centres undefined)  -23.85%
54. CCc1ccc(CCNc2ncnc3c2CCN(C(=O)C2CC2)C3)cc1  -23.9%
